The values below come from PubChem BioAssay AID651858 (Broad Institute, 2012).

The list shows a part of the results. Activity calls are given as the source filed them.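 How the source made its calls: active means at highest dose tested, delta Tm positive; inactive means the rest.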

This assay is described as follows: Sypro Orange dye melt without protein, dose response, artefact control for Keap1-Nrf2 interaction inhibitor project, biochemical, thermal shift counterscreen, cherry-pick (AID 651858). The conditions noted are these: Sypro Orange dye-only thermal melt, no protein, top dose 50 µM, stronger effect = higher value. On the technique in general: Counterscreens check selectivity or assay interference.
For `CCCC(=O)Nc1ccc(C(=O)NCCCn2ccnc2)cc1`, the delta Tm is -28 °C (inactive).

For `Nc1ccc2nc3c(=O)[nH]c(=S)[nH]c3nc2c1`, the delta Tm was -27.3 °C (inactive).

On to `COc1ccc(C2c3ccc(O)cc3Oc3ncn(CCCO)c(=N)c32)cc1OC` (stereo not given), for which the delta Tm was -26.7 °C (inactive).

Consider `O=C(Nc1ccccn1)C1CCN(S(=O)(=O)c2ccc3c(c2)OCCO3)CC1`, for which the delta Tm was -21.3 °C (inactive).

With `CCCC1OC23CCCCC2C(C#N)(C#N)C1(C#N)C(=N)O3` (stereo not given), the delta Tm is -28.4 °C (inactive).
